Assay results as given in PubChem BioAssay (NCI).
This is part of a sample that, as a whole, favours compounds with a hit. Of some 83,000 tested, about 20% had one in any assay.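 Cell lines were cultured in 96-well plates, exposed to a single compound concentration, and assessed for percent growth 48 hours later.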 Unmarked numbers belong to inactive results. The source made the active and inactive calls.

system: SR leukemia; assay: NCI-60 one-dose screen, 48 h (100 = growth as untreated, 0 = no growth, -100 = all killed); conditions: 10 µM unless noted
Method: Growth inhibition of the SR human tumor cell line is measured as a screen for anti-cancer activity. Cells are grown in 96 well plates and exposed to the test compound for 48 hours. Compounds are tested at a single concentration, which is 10^-5 M for most compounds. The reported endpoint is percent growth (GI% or GIPRCNT), where numbers from 0 - 100% represent growth inhibition, and numbers from -100% - 0 represent cell death. For example, a value of 40 represents 60% growth inhibition. A value of 0 means no net growth occurred over the course of the experiment. A value of -40 indicates 40% of cells at the beginning of the experiment died by the end of the experiment. A value of -100 means all cells are dead at the end of the experiment.
NCI-60 Human Tumor Cell Lines Screen was performed using the standard one-dose NCI protocol, which is described in more detail at https://dtp.cancer.gov/discovery_development/nci-60/default.htm.
Compounds with GIPRCNT values below 10 were considered active. Activity score was based on GIPRCNT using the following formula: […]
Score is 0 for GIPRCNT values of 100 or above, 50 for GIPRCNT values of 0, and 100 for GIPRCNT values of -100.

Compound | growth
COc1ccccc1-n1c(-c2cc(O)ccc2C)cn2c3c(=O)[nH]c(=O)n(C)c3nc12 | 86.2%
Cc1ncc(C(=O)Nc2ccc(CN3CCN(C)CC3)c(C(F)(F)F)c2)cc1C#Cc1cnc(N)c2ccncc12 | -41% (active)
Cc1cc2nc(-c3c(-c4ccc(F)cc4)nc4sccn34)[nH]c2cc1C | 83.2%
COc1ccc(C2=C/C(=C\c3ccc(Cl)cc3)C(=O)N2/N=C/c2ccc(Cl)cc2)cc1 | 88.3%
COc1ccc(C2=Nc3c(N)ncnc3NC(c3cccc(Nc4ccnc5cc(C(F)(F)F)ccc45)c3)C2)cc1 (stereo not given) | 5.09% (active)
COc1cc2ncnc(Nc3ccc(F)c(Cl)c3)c2cc1OCC(=O)N1CCN(c2ccc(F)cc2)CC1 | 79%
CCCC(O)Cn1ncc(C(=O)OCC)c1NC(=O)NCc1cccc(F)c1 (stereo not given) | 80.1%
COc1cccc(/C=C2\COc3ccc(O)cc3C2=O)c1 | 5.49% (active)
COc1ccc2cc(-c3cnc4nonc4n3)ccc2c1 | 9.96% (active)
O=C1OCC2=C1C(c1cccc(F)c1)c1cc3c(cc1N2CCO)OCO3 (stereo not given) | 16.7%
Cc1ccccc1CNc1c2ccccc2nc2ccccc12 | 2.71% (active)
COC(=O)c1nc(-c2ccccc2)oc1S(=O)(=O)N1CCC(C(N)=O)CC1 | -3.16% (active)
C=NNc1ccccc1 | 74%
O=C(Nc1nc(C(=O)N2CCN(C(c3ccccc3)c3ccccc3)CC2)cs1)c1ccc(NC2CCCCC2)c([N+](=O)[O-])c1 | 90.2%
O=C(O)c1cccc(N/C=C/C(=O)c2cc3cc(Br)ccc3oc2=O)c1 | 105%
CN(C)c1ccc(C(=NO)c2ccc(N(C)C)cc2)cc1 | 12.7%
Cc1nn(-c2ccccc2)c(/N=C/N(C)C)c1/C=C/C(=O)c1ccc(Cl)cc1 | 23.4%
O=C1c2cccnc2C(=O)c2c1c(C(=O)OCCCN1CCCCC1)c1ccccn21 | -15.8% (active)
O=C(O)CCCc1cnc2c3sccc3nc(SCc3c(Cl)cccc3Cl)n12 | 23.9%
COC(=O)/C=C1/SC(=Nc2cccc(Cl)c2)N(CCc2c[nH]c3ccc(O)cc23)C1=O | -8.45% (active)

Compound | growth
COc1ccc(-c2ccc(=O)oc2C#Cc2cc(OC)c(OC)c(OC)c2)cc1O | 7.05% (active)
C/C(=C(/c1ccc(Cl)cc1)c1ccc(OCCCN(C)C)cc1)c1ccc(Cl)cc1 | -2.36% (active)
COc1cccc(C(=O)OCC(O)C(=O)NC23CC4CC(CC(C4)C2)C3)c1 (stereo not given) | 88.9%
Nc1ccc([N+](=O)[O-])cc1N=C/C=C/c1ccccc1 | 35.5%
O=C(CCl)Nc1ccc2c(Nc3cc(O)ccc3Cl)ncnc2c1 | -22.5% (active)
C#CC#CC#CC#CC#CC#CC#CC#CC[C@H]1OC[C@H](COC(=O)O[C@@H](C(=O)O[C@H]2C[C@@]3(O)[C@@H](OC(=O)c4ccccc4)[C@@H]4[C@]5(OC(C)=O)CO[C@@H]5C[C@H](O)[C@@]4(C)C(=O)[C@H](OC(C)=O)C(=C2C)C3(C)C)[C@@H](NC(=O)c2ccccc2)c2ccccc2)O1 | 25.8%
CC[C@]12C=CCN3CC[C@@]4(c5ccc(OC)cc5N(C)[C@H]4[C@@](O)(C(=O)OC)[C@@H]1OC(=O)CCCN1CCOCC1)[C@@H]32 | 111%
C[C@@H]1O[C@@H](O[C@@H]2C[C@H](c3ccc4c(c3O)C(=O)C3=C(C4=O)[C@@]4(O)C(=O)C[C@](C)(O)C[C@@]4(O)C=C3)O[C@H](C)[C@H]2O)C[C@H](O)[C@@H]1O | 76.7%
Cc1ccc2[nH]c(-c3ccc(S(C)(=O)=O)cc3)c(/C=N/N=C(N)N)c2c1 | 24.4%
CCOC(=O)NN1CC(O)=C(c2nc(-c3ccc(Br)cc3)cs2)C1=N | 61.4%
COc1cc(/C=C\c2cc(/C=C\c3ccc(O)c(OC)c3)n(C(=O)CNc3ccc(Cl)cc3)n2)ccc1O | 3.39% (active)
C[Se]C(=O)CC1=C2C=C(F)C=CC2/C(=C\c2ccc(S(C)=O)cc2)C1C (stereo not given) | 22.5%
COC(=O)c1ccc2c(c1)c1c(C)c3ccncc3c(C)c1n2C | -5.73% (active)
C#CC#CC#CC#CC#CC#CC#CC#CC[C@H]1OC[C@@H](COC(=O)O[C@@H](C(=O)O[C@H]2C[C@@]3(O)[C@@H](OC(=O)c4ccccc4)[C@@H]4[C@]5(OC(C)=O)CO[C@@H]5C[C@H](O)[C@@]4(C)C(=O)[C@H](OC(C)=O)C(=C2C)C3(C)C)[C@@H](NC(=O)c2ccccc2)c2ccccc2)O1 | 25.9%
C[C@@H](CO)[C@@H]1CC[C@]2(C(=O)N3CCN(C)CC3)CC[C@]3(C)[C@H](CC[C@@H]4[C@@]5(C)CC[C@H](O)C(C)(C)[C@@H]5CC[C@]43C)[C@@H]12 | -12.4% (active)
COc1ccc2cc(Cn3cc[n+](Cc4ccc5ccccc5c4)c3)ccc2c1 | 9.3% (active)
COc1ccc(-c2ccc(-c3ccc(C(=N)N)cn3)s2)cc1 | 3.22% (active)
COc1cc2cc(NCc3ccc(OC(F)F)cc3)nc(C)c2cc1OC | 53.1%
CC(C)=CC(=O)N[C@@H]1CC2CCC3C(CC[C@@]4(C)C3CC[C@@H]4C(C)N(C)C)[C@@]2(C)C[C@@H]1O (stereo not given in full) | -39.8% (active)
CCn1cc(CNc2ccc(C(=O)Nc3cc4cc(OC)c(OC)cc4c(C)n3)cc2)c(C)n1 | 32.8%
